# Measured values published in the supplement of paper PMC3334620.
# Over roughly 33,000 sequences, “E-score (-0.5 to 0.5)” has its median near -0.017; the highest 2% begin near 0.3. The list comes from a sample in which the highest values are over-represented; it also holds similar and randomly drawn sequences.
# Molecular target: T1, Sut1 (UniProt P53032)
# T1 sequence: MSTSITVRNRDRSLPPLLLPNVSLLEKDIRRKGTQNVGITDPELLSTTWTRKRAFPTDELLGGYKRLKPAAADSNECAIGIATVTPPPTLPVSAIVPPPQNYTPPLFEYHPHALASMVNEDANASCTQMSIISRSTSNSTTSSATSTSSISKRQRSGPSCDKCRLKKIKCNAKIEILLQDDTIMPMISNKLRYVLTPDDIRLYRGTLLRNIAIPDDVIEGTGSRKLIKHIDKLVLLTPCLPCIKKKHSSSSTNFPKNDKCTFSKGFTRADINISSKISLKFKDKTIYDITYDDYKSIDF
# Assay: PBM E-score (8-mer binding enrichment) (E-score (-0.5 to 0.5)); higher = stronger / more preferred TF binding
# Conditions: protein concentration: 200 nM; construct: GST-full length
# Method: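 Universal 'all 10-mer' protein binding microarrays (Agilent AMADID 015681) probed with GST-tagged S. cerevisiae TFs (full-length or DBD) made by in vitro transcription/translation (PURExpress), about 100-200 nM. Bound TF was detected with fluorescent anti-GST. Each ungapped 8-mer (which stands for itself and its reverse complement) is scored by the PBM enrichment score (E-score), a modified Wilcoxon-Mann-Whitney statistic from -0.5 to +0.5, computed with the Universal PBM Analysis Suite. Scale: above 0.35 generally sequence-specific binding.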
row,Sequence,PBM E-score
1,GGACTTTA,0.347
2,CGTCTTGA,0.0919
3,ATTGTATA,0.311
4,GATAAACA,0.203
5,CCATCTCC,0.256
6,TTTGAAAA,0.31
7,AGCCGGAA,0.233
8,CGCCCTTC,-0.0609
9,AGGAGTGA,-0.0299
10,CTCCGTAC,0.331
11,ACGGAGTG,0.42
12,CTAACGAA,-0.0566
13,TGAGTTAA,-0.00085
14,ATTACGGG,-0.0151
15,CTGTCCGA,0.192
16,TATACGGA,0.312
17,CAGTCGAC,-0.0872
18,CTTCTGGA,-0.0307
19,TCGGAGAA,0.436
20,CTGGATTA,0.0735
21,ATTTTATG,0.13
22,CAAGATTC,0.235
23,CAATATAA,0.308
24,GACCGGGA,-0.0471
25,ACTCGAGT,0.0517

row,Sequence,PBM E-score
1,ACGAGGTG,-0.21
2,AATTCCAT,0.0698
3,ATTTTCCC,-0.105
4,CGCAACCC,0.023
5,AATAAATG,0.179
6,AGTATCAG,-0.0501
7,TCCACTAA,0.0668
8,CTATTTAA,0.188
9,GAGCTAAA,0.106
10,CAATCGGA,0.286
11,ATTGTCCG,0.359
12,ACCAAAGG,-0.0819
13,TATAAAAA,0.318
14,ATTATATG,0.134
15,GGAACTCC,0.356
16,AAATTATC,0.281
17,AACATGGG,-0.00269
18,GCGGAGGA,-0.161
19,GCATTCGA,0.0434
20,CTCAGTTC,-0.0325
21,ATAATTTA,0.337
22,ATTCATGA,-0.0184
23,GCGGAAAA,0.174
24,TAGCCGGA,0.282
25,CCAAAAGG,-0.0868

row,Sequence,PBM E-score
1,CCTCCGCG,-0.0947
2,TCGACAAA,0.213
3,CTCTCGGC,-0.0324
4,AATATTAG,0.192
5,CTCTGAGA,-0.0987
6,ATCCGAGC,0.0537
7,ATCGGATC,-0.00393
8,ATAAAGAG,0.0458
9,AGATTAAA,0.324
10,AAAACTCT,0.0523
11,AATAAGGG,-0.0871
12,AATTATAG,0.257
13,CGGACTAA,0.454
14,GCAACGCC,-0.114
15,CGCCGGCC,-0.0583
16,CACTCCGG,0.476
17,ACTATATA,0.308
18,CTTTTGAA,0.152
19,ACCAACAG,-0.297
20,AACCGGTC,0.0286
21,CCCGAAGA,-0.0672
22,CATCGGAG,0.435
23,CAGTCCGA,0.411
24,CGCCCGAA,-0.101
25,ATCAACTC,-0.0768

row,Sequence,PBM E-score
1,AGCTCGGA,0.336
2,AGCTCCTA,-0.173
3,ACGGAAAG,0.25
4,ATGGACTA,-0.0502
5,GTCCCCGA,0.066
6,ATACAAAA,0.288
7,CACTCACG,-0.0637
8,TAACTGCA,0.0867
9,CGATGTCC,0.164
10,ATATAACC,0.0866
11,CAGAAATC,0.0914
12,CGATTCCG,0.314
13,AGACTCCG,0.47
14,ACTCCCCG,0.196
15,CATACCTC,-0.0271
16,ACCTTCGG,0.147
17,CCGGAGGC,0.156
18,AGTTCGGA,0.352
19,ACGGAGCT,0.386
20,CTCGGATA,0.126
21,CCCCGGAC,0.357
22,CCAAGTTC,-0.107
23,GATATTAA,0.285
24,CGGATCAA,0.16
25,CACCCTAC,-0.161

row,Sequence,PBM E-score
1,ATTGTATG,0.175
2,GTTACACA,-0.2
3,AGTCCCGG,0.1
4,CGCCGAAA,-0.00015
5,CCCCCGGG,-0.174
6,GAATTTTA,0.251
7,AATTTAAT,0.317
8,AATCTGGT,0.047
9,GCAGCAGA,-0.175
10,AGTAATTC,0.307
11,ACCGTGAA,0.00123
12,CCTTGAAG,-0.0873
13,CAGCCCGA,-0.211
14,AGTCCATG,-0.00201
15,GGAGTTTA,0.396
16,GCTCTTAC,0.132
17,AGACGGAG,0.322
18,ATGCAGCA,-0.134
19,GAAAGTCC,0.326
20,AATGTCCT,-0.0934
21,GAGTTGTA,0.317
22,GAACCGCA,0.0646
23,TAATCGCA,-0.0128
24,AGAGTCTG,-0.236
25,CCGATTGC,0.109

row,Sequence,PBM E-score
1,CAGGAGAA,0.0231
2,CTCCGGAG,0.487
3,TGAGTAAA,0.0705
4,ACCGACAC,0.0514
5,GTCACCAA,-0.0973
6,ACCGACAA,0.0505
7,ATCGGAAA,0.302
8,AAATGATC,0.105
9,CATCGGGG,-0.00411
10,AAGAAAAG,0.116
11,AGGGGTGG,-0.277
12,AGTCCGTA,0.445
13,GAACGTGC,-0.234
14,GAATATGA,0.0941
15,ATTTAATC,0.307
16,CATAATAA,0.131
17,TCACCGAA,0.155
18,GGCAGCAA,-0.129
19,GCACCGGC,-0.0791
20,AAATTATG,0.175
21,CGACACTC,0.0434
22,CATCTAAA,0.0229
23,GACACCCA,-0.118
24,CTAAACTC,0.225
25,TATGATAA,0.233

row,Sequence,PBM E-score
1,GGCGATGA,-0.143
2,ATGCGGAA,0.0745
3,CAAGGGGA,-0.185
4,GAAAAACA,0.125
5,CTCCGCGC,0.327
6,GCCGGCAA,0.144
7,ACTGGGGC,-0.231
8,ATATAAAA,0.205
9,CCGCACGC,-0.237
10,ATTAATGA,0.267
11,ATGGAGTC,0.0281
12,AACCGAAT,0.099
13,AGTCCAAA,0.169
14,AATTGTAC,0.146
15,CAGGCCTG,0.0399
16,GGAAATTA,0.286
17,AGGCCGGA,0.279
18,ACGCGGAT,0.0724
19,AAGGTCCA,-0.135
20,AATAATTC,0.268
21,GTACCGCA,0.102
22,AAGTCCGC,0.486
